Compound activity (PubChem)
Giardia killer = kills Giardia lamblia. Giardia lamblia trophozoite viability. activity change, % at 7.66 µM, hits read low. 340,000 compounds, 0.15% hits; in the data active = activity change below about -80%; inconclusive = between about -30% and that limit;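 note: parasites exposed to compound for two days anaerobically before the ATP read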
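Anaerobic 48 hrs incubation at 37 deg C of 100 trophozoites/well with test compounds; ATPLite 1-Step luminescence, 15-30 min RT, reports cellular ATP as viability.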
gsp antagonist = antagonizes gsp, the McCune-Albright syndrome mutation; Potency, µM (highest dose often 76.9 µM), actives largely listed as inhibitors; 340,000 compounds, 0.4% hits; gsp-mutant cells, cAMP HTRF, 30 min; AID 624288; calls by dose curve; cell line not stated here;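 note: intracellular cAMP measured with PDE inhibitor Ro 20-1724 present during compound exposure; nearly all actives have a fitted effect of over 65% in size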
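Cells, 2000/well, grown 16–24 h in DMEM 10% FBS with 0.5 mg/ml G418, then compounds plus […] (300 uM addition stock), 30 min at 37C. cAMP read by HTRF (cAMP-d2 and anti-cAMP antibody-K in lysis buffer) after 30 min RT.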
gsp ag = activates gsp, the McCune-Albright syndrome mutation; gsp mutant cells, cAMP HTRF, 30 min; Potency, µM (titrated, usually from 76.9 µM), actives largely listed as activators; 340,000 compounds, 0.13% hits; AID 624287; active = well fitted activation curve with a large enough effect; inconclusive = small, poorly fitted or top-dose-only effect, or another doubt; inactive = no such curve, though single readings can be large or run the other way; cell line not stated here;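 note: phosphodiesterase inhibitor Ro 20-1724 added with compounds to block cAMP breakdown; nearly all actives have a fitted effect of over 60% in size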
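Cells in DMEM/10% FBS with G418 were pretreated with compounds in DMSO plus […] (300 uM stock) for 30 min at 37C. cAMP was measured by HTRF (cAMP-d2 plus anti-cAMP antibody-K) after 30 min at room temperature.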
Coupling enz = inhibits coupling enzyme system, counter-screen for aldolase hits; coupling enzyme system counterscreen, AmpLite Red fluorescence; activity change, negative = inhibition, % at 58.2 µM, hits read low; 290,000 compounds, 0.67% hits; AID 2472; in the data active = activity change below about -30%
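Fluorescence at 525 nm excitation and 598 nm emission measured inhibition of the coupled detection system without aldolase. Compounds (at 57.5 uM final) were preincubated 10 min at room temperature with coupling enzyme reagent before a 20 min substrate/AmpLite Red step.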
RXFP1 antag = blocks the human relaxin receptor RXFP1; Q9HBX9; HEK293-RXFP1, relaxin-stimulated cAMP HTRF, 30 min; active compounds read low; activity change, negative = inhibition, % at 57.5 µM; 350,000 compounds, 0.59% hits;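 active = activity change of -60% or lower, but not beyond a set lower limit; inconclusive = change between -60% and -40%, or beyond the set limit; inactive = change above -40%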
Target sequence (Q9HBX9 whole entry, looked up): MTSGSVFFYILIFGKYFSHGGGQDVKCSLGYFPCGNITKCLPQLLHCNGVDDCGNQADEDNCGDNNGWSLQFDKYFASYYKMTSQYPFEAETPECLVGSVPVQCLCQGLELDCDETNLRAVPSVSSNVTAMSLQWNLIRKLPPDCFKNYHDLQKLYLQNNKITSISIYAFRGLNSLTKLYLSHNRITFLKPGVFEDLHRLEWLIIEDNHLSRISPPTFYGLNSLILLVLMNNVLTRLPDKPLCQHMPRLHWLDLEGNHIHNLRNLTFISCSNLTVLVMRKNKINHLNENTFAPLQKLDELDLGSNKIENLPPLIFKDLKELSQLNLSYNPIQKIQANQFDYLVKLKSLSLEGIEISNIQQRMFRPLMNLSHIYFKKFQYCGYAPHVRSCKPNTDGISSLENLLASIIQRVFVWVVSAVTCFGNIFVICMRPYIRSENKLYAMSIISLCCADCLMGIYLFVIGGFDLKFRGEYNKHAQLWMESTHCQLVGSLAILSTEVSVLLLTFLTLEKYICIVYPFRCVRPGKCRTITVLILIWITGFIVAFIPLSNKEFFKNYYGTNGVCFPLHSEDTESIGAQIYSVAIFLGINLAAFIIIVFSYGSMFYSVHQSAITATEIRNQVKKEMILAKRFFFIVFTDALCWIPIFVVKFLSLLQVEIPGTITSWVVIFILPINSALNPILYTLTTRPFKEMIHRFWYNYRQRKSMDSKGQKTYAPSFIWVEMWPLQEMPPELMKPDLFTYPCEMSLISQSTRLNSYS
RXFP1 agonist = RXFP1 (human) receptor agonism | AID 2676 | Q9HBX9 | 370,000 compounds, 0.3% hits | Potency, µM (series often up to 57.5 µM), most hits filed as activators | HEK293T-RXFP1 cAMP TR-FRET, 30 min; response scale: percent of porcine relaxin response, buffer zero; active = well fitted activation curve with a large enough effect; inconclusive = small, poorly fitted or top-dose-only effect; note: nearly all actives have a fitted effect of over 60% in size
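Agonist response is measured as cAMP accumulation in an RXFP1-transfected HEK293T line under PDE4 inhibition. Values are scaled between buffer-only and 29 nM porcine relaxin, and EC50s come from standard Hill equation fits.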
Numbers stand for hits; i = inactive; ? = inconclusive; nt = no result given; [ ] = another dose, or the depositor's remark. The list is not random: actives were taken first. Their share in the collection is about 1.6%.

SMILES | Giardia killer | gsp antagonist | gsp ag | Coupling enz | RXFP1 antag | RXFP1 agonist
COc1cc(/C=C(\C#N)C(=O)Nc2ccc(C(=O)O)cc2)ccc1OC(=O)c1cccc(F)c1 | i | i | i | i | -83 | i
CCC(O)(CC)C(=O)N(Nc1ccc(C)cc1)c1ccc(C)cc1 | i | i | i | i | i | i
COc1ccc(OC(=O)N(CC(=O)O)Cc2ccc(OCCc3nc(-c4ccccc4)oc3C)cc2)cc1 | nt | nt | nt | nt | i | nt
CC(C)n1c(SCC(=O)N2CCN(C(=O)c3ccco3)CC2)nc2c1c(=O)n(C)c(=O)n2C | i | i | i[15.4 µM] | i | i | 14µM
O=S(=O)(c1ccc(Cl)nc1)N1CCCc2ccccc21 | i | ? | i | -33.3 | i | i
COc1ccc2nc(NC(=O)c3nc(S(=O)(=O)Cc4ccccc4F)ncc3Cl)sc2c1 | nt | nt | nt | nt | -82.8 | i
CCn1c(SCC(=O)c2[nH]c(C)c(C(C)=O)c2C)nnc1-c1ccccc1 | i | 20µM | i | i | i | i
O=C(O)c1cccc(-n2cccc2C=C2C(=O)c3ccccc3C2=O)c1 | i | 35µM | i[15.4 µM] | i | i | i
Cc1ccc(CN2CCN(CC(=O)NCc3ccccc3)CC2)cc1 | i | i | i | i | -98.8 | i
NC(=O)N[C@@H](CCC(=O)O)C(=O)O | nt | nt | nt | nt | i | nt
CN1CC=C2C(C#N)=C(N)C(C#N)(C#N)[C@H](c3cccc(Cl)c3)C2C1 (stereo not given in full) | i | i | i | -36.4 | i | i
[O-]C(=C(C(=S)Nc1cccc2ccccc12)[n+]1cccc(CO)c1)c1ccc(Cl)s1 | i | i | i | nt | i | nt
COc1ccc(CCNC(=O)COc2ncnc3cc([N+](=O)[O-])ccc23)cc1 | i | i | i | i | i | i
O=C(NC(Nc1nc2ccc([N+](=O)[O-])cc2s1)(C(F)(F)F)C(F)(F)F)c1cccnc1 | i | 35µM | ? | i | i | i
C[N+](C)(C)CC(O)CC(=O)[O-] (stereo not given) | nt | nt | nt | nt | i | nt
CCOc1ccc2c(c1)n([O-])c1c([n+]2=O)CCCC1 | i | i | i | -57.6 | nt | i
CC[C@H](C)[C@H](NC(=O)[C@H](Cc1ccccc1)NC(=O)[C@H](CC(C)C)NC(=O)[C@H](CCSC)NC(=O)[C@H](CCC(=O)O)NC(=O)[C@H](CCC(=O)O)NC(=O)[C@H](CC(=O)O)NC(=O)[C@H](CO)NC(=O)[C@@H]1CCCN1C(=O)[C@H](CCCCN)NC(=O)[C@@H](N)[C@@H](C)O)C(=O)N[C@@H](Cc1ccc(O)cc1)C(=O)NCC(=O)N[C@@H](Cc1cnc[nH]1)C(=O)N[C@@H](Cc1ccc(O)cc1)C(=O)N[C@@H](CCCCN)C(=O)N[C@@H](CCC(N)=O)C(=O)N[C@@H](C)C(=O)N[C@H](C(=O)N[C@H](C(=O)NCC(=O)N[C@@H](CC(=O)O)C(=O)N[C@H](C(=O)N[C@@H](CC(N)=O)C(=O)N[C@H](C(=O)N[C@@H](CCC(=O)O)C(=O)N[C@@H](CCCNC(=N)N)C(=O)N1CCC[C@H]1C(=O)NCC(=O)N[C@@H](CCSC)C(=O)N[C@@H](CC(C)C)C(=O)N[C@@H](CC(=O)O)C(=O)N[C@@H](Cc1ccccc1)C(=O)N[C@H](C(=O)O)[C@@H](C)O)[C@@H](C)O)[C@@H](C)CC)C(C)C)[C@@H](C)O | nt | nt | nt | i | nt | nt
O=C1CSC(=S)N1/N=C/c1ccc(O)c(O)c1O | i | i | i | -59 | i | i
Cc1ccc(N2CC(NC(=O)c3cc4ccccc4o3)CC2=O)cc1C (stereo not given) | nt | nt | nt | nt | i | i
Cc1ccc(S(=O)(=O)Nc2ccccc2/C=N/c2nc3ccccc3n2C(C)C)cc1 | i | i | i[15.4 µM] | i | -63.7 | i
N#C/C(=C\c1ccc([N+](=O)[O-])o1)C(=O)Nc1ccc(F)cc1 | i | i | i[15.4 µM] | i | -68 | i
CC(=O)N1CC(=O)N=C1SCC(=O)Nc1nc(-c2ccccc2)c(-c2ccccc2)s1 | i | i | i | i | -86.4 | i
COCCN1C(=O)/C(=C/c2ccc(Oc3ccc([N+](=O)[O-])cn3)c(OC)c2)SC1=Nc1ccccc1 | i | i | i | i | i | i
CN(C)c1ccc(/C=N/N=C2/NC(=O)/C(=C/c3ccc([N+](=O)[O-])cc3)S2)cc1 | -93 | i | ? | i | i | i
O=C1Nc2ccccc2C1(c1ccc(O)cc1)c1ccc(O)cc1 | nt | nt | nt | nt | i | nt
SMILES | Giardia killer | gsp antagonist | gsp ag | Coupling enz | RXFP1 antag | RXFP1 agonist
CCOC(=O)c1[nH]c(C)c(CCC(=O)N2CCN(c3cccc(C)c3C)CC2)c1C | nt | nt | nt | nt | i | i
O=C(CN(C(=O)CNC(=O)c1cccs1)c1ccc(F)cc1)NC1CCCCC1 | i | i | i | i | i | i
COc1cccc(C(=O)NNC(=O)C(=O)Nc2cccc(Cl)c2C)c1 | i | i | i | i | -69.5 | i
O=C(CC(Nc1ccc(F)cc1)C(=O)OCC(=O)c1cccs1)c1ccccc1 (stereo not given) | i | i | i | i | i | i
Cc1cnc([N+](=O)[O-])n1CCOC(=O)NC(=O)c1cccc(F)c1 | ? | i | i[15.4 µM] | i | i | i
CCCn1c(N)c(C(=O)COC(=O)c2c(C)noc2C)c(=O)n(C)c1=O | i | i | 5.01µM | i | i | ?
COC(=O)c1nn(-c2ccc(OC)cc2)c(=O)c2c(N)sc(C)c12 | i | i | i | -52.0 | i | i
COc1cc(/C=N/NC(=O)c2nnn(-c3nonc3N)c2-c2cccs2)ccc1O | i | 22.4µM | i | nt | i | i
CS(=O)(=O)c1ncc(Cl)c(C(=O)Nc2ccc(OC(F)F)cc2)n1 | i | i | i | i | -82.4 | i
COc1ccc(/C=C(/C(=O)c2cccs2)N2C=CC=CC2=C(C#N)C#N)cc1 | i | i | i | i | i | i
Nc1ccc2nc(SCc3ccc([N+](=O)[O-])cc3)sc2c1 | i | i | i | i | i | i
CN(C)CCNc1nc2sc3c(c2c(=O)n1Cc1ccccc1)CCCCC3 | i | i | i | i | -92 | i
COc1ccc(C2Nc3ccc(NC(=O)CO)cc3C(=O)N2Cc2cccc(Cl)c2)cc1COc1ccc(NC(C)=O)cc1 (stereo not given) | i | nt | nt | nt | nt | nt
O=C(O)c1c(O)c(-c2ccccc2)nc2ccccc12 | nt | nt | nt | nt | i | nt
COC(=O)CN1C(=O)C2(C(C#N)=C(N)Oc3c2c(C)nn3-c2ccccc2)c2ccccc21 (stereo not given) | i | i | i | -50.0 | i | i
O=C(CC12CC3CC(CC(C3)C1)C2)N/N=C/c1ccc([N+](=O)[O-])o1 | -94 | i | i | i | i | i
N/C(=N\OC(=O)COc1ccccc1)c1cccnc1 | i | i | i | nt | i | i
CCCC(=O)NC(c1ccc(Cl)cc1Cl)c1ccc2cccnc2c1O (stereo not given) | i | i | i | i | -62 | i
Cc1c(C(=O)N2CCCCC2C)sc2ncnc(N3CCc4ccccc4C3)c12 (stereo not given) | i | 11.2µM | i[15.4 µM] | i | ? | i
O=C(CN1CCN(C(c2ccccc2)c2ccccc2)CC1)NCc1ccccc1 | i | i | ? | i | -74.2 | i
CC(N=Cc1cc([N+](=O)[O-])ccc1O)c1ccccc1 (stereo not given) | i | i | i | i | i | i
O=C(NC(Nc1nc2ccc([N+](=O)[O-])cc2s1)(C(F)(F)F)C(F)(F)F)c1ccccc1Cl | i | 25µM | i | i | i | i
